Experimental findings from PubChem BioAssay (EPA / NIEHS) are described below.

One may read the AC50 as the midpoint of the concentration-response curve, whichever way the signal moves.

Molecules are shown by their SMILES. Inconclusive results are not listed. Activity calls are given as the source filed them. How the source made its calls, unless noted: active means hit-call score of the fitted dose curve at least 0.9, where 1 is the maximum; inconclusive means response in the unintended direction; inactive means score below 0.9.

The nature of assay [1]: ATG_PPRE_CIS: Attagene CIS-FACTORIAL HepG2 Assay for human Peroxisome Proliferator-activated Response Element (PPRE) (AID 2282958; active means hit-call score of the fitted dose curve at least 0.9, where 1 is the maximum; inactive means score below 0.9). The following applies: HepG2 PPRE cis-element reporter, Attagene transcription factor profiling; actives raise or lower the signal. In a few lines:
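Endogenous PPRE-driven transcription is measured in HepG2 cells carrying transfected multi-reporter constructs. Reporter transcripts are quantified by RT-PCR, HpaI digestion and capillary electrophoresis 24 h after dosing. DMSO baseline, bidirectional fit.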

Assay [2] deals with Bile acid receptor (Homo sapiens) (UniProt Q96RI1). The assay can be described thus: ATG_FXR_TRANS: Attagene TRANS-FACTORIAL HepG2 Assay for Farnesoid X Receptor (FXR) (AID 2282979).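 Further: hits raise reporter mRNA above DMSO so AC50 marks FXR activation.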 The following applies: HepG2 Attagene TRANS FXR-GAL4 reporter transcription. In a few lines:
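Transient transfection of HepG2 with multiplexed GAL4-UAS reporter units; exogenous FXR-GAL4 chimera. Dose 24 h → TriZol RNA → oligo(dT) RT → PCR, 6-FAM primer extension, HpaI cut → CE. Gain vs DMSO.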

Assay [3] deals with Oxysterols receptor LXR-alpha (Homo sapiens) (UniProt Q13133). Put plainly: ATG_LXRa_TRANS: Attagene TRANS-FACTORIAL HepG2 Assay for human Liver X Receptor alpha (LXRa) (AID 2282980). The following applies: HepG2 Attagene TRANS reporter, LXRa transactivation. In a few lines: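 Transfect HepG2 with GAL4-UAS multiplex reporter constructs (TRANS format, chimeric receptor-GAL4); treat 24 h; extract RNA, reverse-transcribe, PCR-amplify, FAM-label, HpaI-digest; resolve fragments by capillary electrophoresis. Upward response vs DMSO.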
Chain of Oxysterols receptor LXR-alpha (Homo sapiens) (Q13133 whole entry, looked up, the tested form may be a part): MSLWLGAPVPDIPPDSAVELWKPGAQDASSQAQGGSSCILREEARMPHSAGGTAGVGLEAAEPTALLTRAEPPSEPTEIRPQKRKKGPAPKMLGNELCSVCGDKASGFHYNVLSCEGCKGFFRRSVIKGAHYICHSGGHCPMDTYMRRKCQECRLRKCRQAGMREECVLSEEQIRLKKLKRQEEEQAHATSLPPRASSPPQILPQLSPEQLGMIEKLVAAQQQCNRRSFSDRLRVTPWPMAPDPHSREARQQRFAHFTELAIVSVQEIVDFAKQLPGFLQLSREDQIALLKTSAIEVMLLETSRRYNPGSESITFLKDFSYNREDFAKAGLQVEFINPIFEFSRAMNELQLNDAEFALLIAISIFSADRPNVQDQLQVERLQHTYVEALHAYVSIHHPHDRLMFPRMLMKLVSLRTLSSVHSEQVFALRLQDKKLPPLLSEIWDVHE

Assay [4] addresses Oxysterols receptor LXR-beta (Homo sapiens) (UniProt P55055). The assay can be described thus: ATG_LXRb_TRANS: Attagene TRANS-FACTORIAL HepG2 Assay for human Liver X Receptor beta (LXRb) (AID 2282981). The following applies: HepG2 Attagene TRANS GAL4-LXRb reporter, mRNA. In a few lines:
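Measures induction of a Gal4-driven reporter transcript in HepG2 cells expressing an exogenous LXRb-Gal4 fusion. Cells are exposed to compound for 24 h before RNA isolation and RT-PCR with capillary electrophoresis detection.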

A short description of assay [5]: ATG_M_06_TRANS: Attagene TRANS-FACTORIAL HepG2 Assay for M06 Transcription Factor (Internal Marker) (AID 2282983).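 Further: reporter transcript level by RT-PCR then capillary electrophoresis fluorescence.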 Particulars: HepG2 Attagene TRANS M06 internal marker reporter. In a few lines: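 Background control endpoint: reporter mRNA from transiently transfected HepG2 after 24 h dosing, detected by RT-PCR with capillary electrophoresis fluorescence. Analysed for gain versus DMSO.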

Assay [6] has as its target human Peroxisome Proliferator-activated Receptor delta (PPARd), PPARD (gene 5467) (UniProt Q03181). The assay can be described thus: ATG_PPARd_TRANS: Attagene TRANS-FACTORIAL HepG2 Assay for human Peroxisome Proliferator-activated Receptor delta (PPARd) (AID 2283002). In a few lines: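 HepG2 cells transiently transfected with multiplexed GAL4-UAS reporter units and exogenous chimeric NR-Gal4 proteins; 24 h compound exposure. Reporter mRNA measured by RT-PCR, 6-FAM labelling, HpaI digestion and capillary electrophoresis; gain of signal versus DMSO.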

Assay [7] deals with Peroxisome proliferator-activated receptor gamma (Homo sapiens) (UniProt P37231). The assay can be described thus: ATG_PPARg_TRANS: Attagene TRANS-FACTORIAL HepG2 Assay for human Peroxisome Proliferator-activated Receptor-gamma (PPARg) (AID 2283007). In a few lines: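 After 24 h of chemical exposure, transfected HepG2 cells carrying PPARγ-Gal4 chimera reporter constructs are lysed for RNA. Reporter transcripts are measured by RT-PCR and capillary electrophoresis with fluorescent labelling, and gain of signal is fitted versus DMSO.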
Chain of Peroxisome proliferator-activated receptor gamma (Homo sapiens) (P37231 whole entry, looked up, the tested form may be a part): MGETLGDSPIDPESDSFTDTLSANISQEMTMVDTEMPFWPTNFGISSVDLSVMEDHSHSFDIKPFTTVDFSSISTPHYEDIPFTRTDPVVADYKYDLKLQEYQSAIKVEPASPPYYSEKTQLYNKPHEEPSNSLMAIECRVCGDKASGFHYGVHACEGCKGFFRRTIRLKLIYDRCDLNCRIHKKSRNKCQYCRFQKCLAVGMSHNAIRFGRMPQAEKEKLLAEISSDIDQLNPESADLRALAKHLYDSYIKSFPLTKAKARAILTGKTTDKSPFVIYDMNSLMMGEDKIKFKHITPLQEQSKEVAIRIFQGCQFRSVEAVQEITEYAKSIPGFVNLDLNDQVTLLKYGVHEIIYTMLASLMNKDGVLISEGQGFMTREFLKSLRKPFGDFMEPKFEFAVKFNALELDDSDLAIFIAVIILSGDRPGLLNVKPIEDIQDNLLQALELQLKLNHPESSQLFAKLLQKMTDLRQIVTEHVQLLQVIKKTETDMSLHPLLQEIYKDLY

Assay [8] deals with Retinoic acid receptor RXR-alpha (Homo sapiens) (UniProt P19793). Put plainly: ATG_RXRa_TRANS: Attagene TRANS-FACTORIAL HepG2 Assay for human Retinoid X Receptor alpha (RXRa) (AID 2283012). In a few lines: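 Measures exogenous chimeric NR-GAL4 activity in transfected HepG2 liver cells after 24 h of dosing. Induced reporter mRNA was detected by RT-PCR with capillary electrophoresis, and gain of signal was analysed against DMSO.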
Chain of Retinoic acid receptor RXR-alpha (Homo sapiens) (P19793 whole entry, looked up, the tested form may be a part): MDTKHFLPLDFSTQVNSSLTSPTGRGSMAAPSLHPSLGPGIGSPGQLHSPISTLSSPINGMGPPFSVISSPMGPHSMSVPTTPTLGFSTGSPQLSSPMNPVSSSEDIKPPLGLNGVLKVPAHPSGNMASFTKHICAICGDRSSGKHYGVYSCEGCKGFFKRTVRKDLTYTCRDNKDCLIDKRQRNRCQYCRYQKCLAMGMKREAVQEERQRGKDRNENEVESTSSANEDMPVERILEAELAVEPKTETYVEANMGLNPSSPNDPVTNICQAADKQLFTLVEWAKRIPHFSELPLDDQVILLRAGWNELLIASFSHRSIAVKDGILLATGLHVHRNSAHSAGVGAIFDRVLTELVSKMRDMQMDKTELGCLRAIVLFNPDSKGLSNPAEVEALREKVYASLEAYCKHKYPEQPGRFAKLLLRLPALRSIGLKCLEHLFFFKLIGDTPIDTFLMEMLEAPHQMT

Assay [9] concerns the target human Thyroid Receptor alpha (THRa1), THRA (gene 7067) (UniProt P10827). The assay can be described thus: ATG_THRa1_TRANS: Attagene TRANS-FACTORIAL HepG2 Assay for human Thyroid Receptor alpha (THRa1) (AID 2283014). In a few lines: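 Reporter transcript induction, read by capillary electrophoresis of 6-FAM-labelled RT-PCR products, reflects activity of a transfected THRa1-Gal4 fusion in HepG2 liver cells. Cells were dosed for 24 h; activity was fitted in the positive direction against DMSO.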

Assay [10] is described as follows: TOX21_p53_BLA_p4_viability: Viability Assessment in the Tox21 HCT-116 p53 Agonism Beta-lactamase Assay, Phase 4 (AID 2283597).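 Further: hits lower the luminescence signal meaning cytotoxicity.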 In a few lines:
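Readout: ATP luminescence (CellTiter-Glo), measured 30 min after reagent addition at RT. The reagent followed a 2 h CCF4-AM incubation, and the cells had been exposed to compound for 16 h at 37C.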

Assay [11] is described as follows: CCTE_Harrill_HTTr_Viability_MCF7: CCTE's 6-hour Cell Viability Assessment for the High-Throughput Transcriptomics (HTTr) Platform, in MCF-7 cells cultured in DMEM + 10% fetal bovine serum, Harrill Lab (AID 2284010; active means hit-call score of the fitted dose curve at least 0.9, where 1 is the maximum; inactive means score below 0.9). In a few lines: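 Read-out is propidium iodide gain of signal by high-content imaging, reflecting membrane integrity loss. Measurements are taken 6 h after dosing, eight concentrations per chemical, with DMSO serving as baseline for bidirectional curve fitting.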

Assay [12] is described as follows: CCTE_Harrill_HTTr_Apoptosis_MCF7: CCTE's 6-hour Apoptosis Assessment for the High-Throughput Transcriptomics (HTTr) Platform, in MCF-7 cells cultured in DMEM + 10% fetal bovine serum, Harrill Lab (AID 2284011; active means hit-call score of the fitted dose curve at least 0.9, where 1 is the maximum; inactive means score below 0.9). In a few lines: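 MCF-7 (DMEM + 10% FBS), 384-well; 8-pt dilution series, 6 h chemical exposure; caspase-3/7 activation via CellEvent Caspase 3/7 Green, HCI; bidirectional fit vs DMSO.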

A short description of assay [13]: ATG_VDRE_CIS: Attagene CIS-FACTORIAL HepG2 Assay for human Vitamin D Receptor Element (VDRE) (AID 2282968; active means hit-call score of the fitted dose curve at least 0.9, where 1 is the maximum; inactive means score below 0.9). The following applies: HepG2 VDRE cis-reporter transcription, actives raise or lower the signal. In a few lines:
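Steps: transfect HepG2 with multiple reporter transcription units; dose chemicals 24 h; isolate RNA; RT-PCR; label with 6-FAM primer extension; HpaI digest; capillary electrophoresis. Curves fitted both directions against DMSO.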

For assay [14], the target named is Nuclear receptor subfamily 1 group I member 3 (Homo sapiens) (UniProt Q14994). Put plainly: ATG_CAR_TRANS: Attagene TRANS-FACTORIAL HepG2 Assay for human Constitutive Androstane Receptor (CAR) (AID 2282969).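 Further: activators raise reporter mRNA above DMSO so AC50 marks induction.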 Particulars: HepG2 Attagene TRANS-FACTORIAL CAR reporter. In a few lines: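 Steps: transient transfection of HepG2 with multiple GAL4-UAS reporter units; 24 h compound incubation; RNA isolation, RT-PCR, 6-FAM primer extension, HpaI digest; capillary electrophoresis. Gain-of-signal relative to DMSO negative control.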
Chain of Nuclear receptor subfamily 1 group I member 3 (Homo sapiens) (Q14994 whole entry, looked up, the tested form may be a part): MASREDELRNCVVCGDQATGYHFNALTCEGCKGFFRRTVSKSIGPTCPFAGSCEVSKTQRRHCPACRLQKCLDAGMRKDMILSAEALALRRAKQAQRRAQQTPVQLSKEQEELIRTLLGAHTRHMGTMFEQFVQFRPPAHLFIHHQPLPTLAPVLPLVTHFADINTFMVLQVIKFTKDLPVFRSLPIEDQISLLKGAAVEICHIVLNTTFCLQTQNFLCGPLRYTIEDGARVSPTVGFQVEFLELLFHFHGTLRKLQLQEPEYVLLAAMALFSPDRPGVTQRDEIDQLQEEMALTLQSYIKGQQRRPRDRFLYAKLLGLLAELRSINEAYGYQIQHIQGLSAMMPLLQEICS

Assay [15] can be described thus: ATG_M_19_TRANS: Attagene TRANS-FACTORIAL HepG2 Assay for M19 Transcription Factor (Internal Marker) (AID 2282974). Particulars: HepG2 Attagene TRANS-FACTORIAL M19 internal marker reporter. In a few lines:
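Background-control readout: after 24 h chemical exposure of transfected HepG2 carrying GAL4-driven reporter units, RNA was reverse-transcribed, amplified, fluorescently labeled and sized by capillary electrophoresis; gain-of-signal fit against DMSO.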

Assay [16] can be described thus: ATG_GAL4_TRANS: Attagene TRANS-FACTORIAL HepG2 Assay for GAL4 (Internal Marker) (AID 2282976). The following applies: HepG2 Attagene TRANS GAL4 internal marker reporter. In a few lines: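 First, HepG2 cells were transfected with reporter units under GAL4-UAS control. Next, they were treated with chemical for 24 h. Finally, RNA was reverse-transcribed, PCR-amplified, FAM-labelled and resolved by capillary electrophoresis, with induction scored against DMSO.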

Assay [17] concerns the target Glucocorticoid receptor (Homo sapiens) (UniProt P04150). The assay can be described thus: ATG_GR_TRANS: Attagene TRANS-FACTORIAL HepG2 Assay for human Glucocorticoid Receptor (GR) (AID 2282978).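 Further: activators score as hits since higher reporter transcript over DMSO is fitted.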 Particulars: HepG2 Attagene TRANS GR reporter, mRNA transcription. In a few lines:
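Readout is reporter transcript from a chimeric GR-Gal4 acting on GAL4-UAS in transfected human HepG2 liver cells after 24 h exposure, quantified by RT-PCR and capillary electrophoresis. Activation fitted upward against DMSO.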

Assay [18] addresses human Vitamin D Receptor (VDR), VDR (gene 7421) (UniProt P11473). The assay can be described thus: ATG_VDR_TRANS: Attagene TRANS-FACTORIAL HepG2 Assay for human Vitamin D Receptor (VDR) (AID 2283022). In a few lines: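 Steps: transfect HepG2 with GAL4-UAS-driven reporter constructs; dose compounds 24 h; isolate RNA, reverse-transcribe, PCR-amplify with 6-FAM-labelled primer extension and HpaI digestion; quantify fragments by capillary electrophoresis relative to DMSO.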

The nature of assay [19]: ACEA_ER_AUC_viability: ACEA Biosciences xCELLigence Real-Time Cell Analysis on Estrogen Receptor Agonism for Viability (AID 2283782).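 Further: hit means loss of impedance signal meaning reduced cell growth or viability.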 In a few lines:
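Continuous-exposure impedance cell analysis uses T-47D cells in charcoal-stripped serum, eight 1:4 dilutions topping at 100 uM final, biological duplicate. Area under the growth curve at 80 h is fitted against DMSO baseline.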

In assay [20] the target is human RAR-related Orphan Receptor beta (RORb), RORB (gene 6096) (UniProt Q92753). Put plainly: ATG_RORb_TRANS: Attagene TRANS-FACTORIAL HepG2 Assay for human RAR-related Orphan Receptor beta (RORb) (AID 2283010). In a few lines:
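Transfect HepG2 with multiple GAL4-UAS reporter transcription units; dose chemicals for 24 h; isolate RNA, reverse-transcribe and PCR-amplify reporter sequences; label, digest and resolve fragments by capillary electrophoresis; fit increases relative to DMSO.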

Chain of human Peroxisome Proliferator-activated Receptor delta (PPARd), PPARD (gene 5467) (Q03181 whole entry, looked up, the tested form may be a part): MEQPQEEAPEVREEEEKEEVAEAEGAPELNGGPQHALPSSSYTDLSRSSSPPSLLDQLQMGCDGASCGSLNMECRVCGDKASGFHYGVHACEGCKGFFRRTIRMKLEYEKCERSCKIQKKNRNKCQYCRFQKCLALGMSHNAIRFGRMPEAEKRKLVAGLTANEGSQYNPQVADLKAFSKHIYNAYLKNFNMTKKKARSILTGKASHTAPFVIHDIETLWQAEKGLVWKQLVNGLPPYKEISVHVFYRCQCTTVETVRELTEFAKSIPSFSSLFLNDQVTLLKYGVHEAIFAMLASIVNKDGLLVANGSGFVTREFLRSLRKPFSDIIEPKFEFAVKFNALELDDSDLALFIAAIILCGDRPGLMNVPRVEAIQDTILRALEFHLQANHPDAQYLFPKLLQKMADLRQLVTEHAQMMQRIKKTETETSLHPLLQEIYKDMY
Chain of human Vitamin D Receptor (VDR), VDR (gene 7421) (P11473 whole entry, looked up, the tested form may be a part): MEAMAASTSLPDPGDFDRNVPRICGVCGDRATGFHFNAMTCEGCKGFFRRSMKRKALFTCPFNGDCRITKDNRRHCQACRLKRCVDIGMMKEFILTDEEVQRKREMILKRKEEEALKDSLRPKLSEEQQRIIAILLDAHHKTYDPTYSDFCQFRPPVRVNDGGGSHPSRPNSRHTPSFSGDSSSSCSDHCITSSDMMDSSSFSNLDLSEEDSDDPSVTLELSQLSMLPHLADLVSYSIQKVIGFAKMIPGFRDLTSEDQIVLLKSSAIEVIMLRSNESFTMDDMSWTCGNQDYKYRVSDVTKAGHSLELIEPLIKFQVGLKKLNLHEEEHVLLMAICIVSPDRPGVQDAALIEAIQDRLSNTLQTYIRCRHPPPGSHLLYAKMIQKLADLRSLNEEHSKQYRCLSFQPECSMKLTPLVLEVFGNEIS
Chain of Oxysterols receptor LXR-beta (Homo sapiens) (P55055 whole entry, looked up, the tested form may be a part): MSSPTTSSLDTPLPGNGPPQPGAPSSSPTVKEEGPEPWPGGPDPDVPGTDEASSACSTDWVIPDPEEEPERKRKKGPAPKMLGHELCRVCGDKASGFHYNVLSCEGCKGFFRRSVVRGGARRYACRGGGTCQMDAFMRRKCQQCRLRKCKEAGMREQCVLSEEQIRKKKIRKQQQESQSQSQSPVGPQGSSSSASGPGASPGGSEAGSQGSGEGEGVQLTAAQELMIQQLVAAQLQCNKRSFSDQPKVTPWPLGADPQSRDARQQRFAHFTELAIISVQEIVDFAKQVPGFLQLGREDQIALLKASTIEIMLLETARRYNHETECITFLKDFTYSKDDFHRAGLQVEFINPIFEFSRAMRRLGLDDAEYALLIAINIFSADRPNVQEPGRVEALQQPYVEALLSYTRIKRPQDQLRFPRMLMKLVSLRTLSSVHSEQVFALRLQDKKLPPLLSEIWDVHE
Chain of human Thyroid Receptor alpha (THRa1), THRA (gene 7067) (P10827 whole entry, looked up, the tested form may be a part): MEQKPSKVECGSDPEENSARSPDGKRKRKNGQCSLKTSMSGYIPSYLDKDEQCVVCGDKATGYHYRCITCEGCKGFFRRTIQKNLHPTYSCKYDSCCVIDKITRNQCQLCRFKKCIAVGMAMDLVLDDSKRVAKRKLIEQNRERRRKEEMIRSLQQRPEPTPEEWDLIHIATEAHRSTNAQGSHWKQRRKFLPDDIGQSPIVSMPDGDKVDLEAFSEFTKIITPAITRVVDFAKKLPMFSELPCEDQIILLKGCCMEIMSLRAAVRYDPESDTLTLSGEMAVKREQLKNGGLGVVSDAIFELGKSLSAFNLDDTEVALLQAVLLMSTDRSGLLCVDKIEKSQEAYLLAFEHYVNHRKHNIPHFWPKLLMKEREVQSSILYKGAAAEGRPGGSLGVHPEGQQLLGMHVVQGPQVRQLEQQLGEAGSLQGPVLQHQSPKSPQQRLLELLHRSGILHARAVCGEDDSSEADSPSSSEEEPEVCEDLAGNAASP
Chain of Glucocorticoid receptor (Homo sapiens) (P04150 whole entry, looked up, the tested form may be a part): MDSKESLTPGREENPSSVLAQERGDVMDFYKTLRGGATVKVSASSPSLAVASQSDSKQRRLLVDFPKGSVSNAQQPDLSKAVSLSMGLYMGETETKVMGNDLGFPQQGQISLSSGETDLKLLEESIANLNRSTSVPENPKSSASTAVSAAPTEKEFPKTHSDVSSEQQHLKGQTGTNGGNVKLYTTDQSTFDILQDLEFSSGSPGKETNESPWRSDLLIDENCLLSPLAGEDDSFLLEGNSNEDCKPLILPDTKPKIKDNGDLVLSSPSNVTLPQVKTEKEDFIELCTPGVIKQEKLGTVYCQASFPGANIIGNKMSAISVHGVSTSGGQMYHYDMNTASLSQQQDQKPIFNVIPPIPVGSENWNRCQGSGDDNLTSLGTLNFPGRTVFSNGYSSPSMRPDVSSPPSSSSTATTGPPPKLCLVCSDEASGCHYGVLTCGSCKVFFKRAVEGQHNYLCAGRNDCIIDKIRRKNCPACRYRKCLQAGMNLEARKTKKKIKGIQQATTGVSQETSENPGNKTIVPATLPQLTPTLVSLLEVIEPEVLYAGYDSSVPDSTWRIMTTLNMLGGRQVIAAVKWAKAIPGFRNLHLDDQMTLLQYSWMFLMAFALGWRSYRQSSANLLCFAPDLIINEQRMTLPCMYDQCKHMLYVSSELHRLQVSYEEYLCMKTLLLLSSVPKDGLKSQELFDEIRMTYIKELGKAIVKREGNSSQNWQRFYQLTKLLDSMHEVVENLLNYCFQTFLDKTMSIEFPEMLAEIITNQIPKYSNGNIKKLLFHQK
Chain of Bile acid receptor (Homo sapiens) (Q96RI1 whole entry, looked up, the tested form may be a part): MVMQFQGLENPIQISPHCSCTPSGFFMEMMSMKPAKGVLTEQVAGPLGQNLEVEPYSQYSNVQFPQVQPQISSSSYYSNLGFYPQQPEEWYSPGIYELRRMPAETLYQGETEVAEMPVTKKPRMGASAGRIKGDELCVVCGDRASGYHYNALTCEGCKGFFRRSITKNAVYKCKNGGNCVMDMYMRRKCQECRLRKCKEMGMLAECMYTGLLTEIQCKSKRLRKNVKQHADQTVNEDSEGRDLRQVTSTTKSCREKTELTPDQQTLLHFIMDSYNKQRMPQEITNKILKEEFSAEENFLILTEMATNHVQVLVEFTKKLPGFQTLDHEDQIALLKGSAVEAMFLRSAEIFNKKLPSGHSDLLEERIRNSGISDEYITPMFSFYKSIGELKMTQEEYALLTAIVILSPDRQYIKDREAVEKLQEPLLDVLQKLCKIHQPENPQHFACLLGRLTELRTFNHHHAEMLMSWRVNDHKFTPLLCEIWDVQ

On to `Oc1ccc(Cl)cc1C1CCCC1`, for which the result in assay [1], in [3], in [4], in [5], in [6] and in assay [9] was inactive. Besides, the outcome in assay [11] and in assay [12] was inactive. Moreover, the half-maximal activity concentration (AC50) was 18.5 µM (active) in [2], 33.4 µM (active) in assay [7], 17.6 µM (active) in [8] and 66.6 µM (active) in [10].

For the molecule `CCCC(=O)OC/C=C(\C)CCC=C(C)C`, the molecule was classed as inactive in [1], in assay [13], in [14], in assay [15], in assay [16] and in assay [17]. Moreover, the call in [5], in assay [7], in assay [8], in assay [9] and in assay [18] was inactive. In addition, the AC50 in [19] was 68.8 µM (active).

Regarding `CCCC(=O)OC`, the molecule was called inactive in assay [4], in assay [7] and in [18].

`COc1ccccc1OCC(O)CO` (stereo unspecified): the result in assay [1], in assay [13], in [15], in assay [6], in [9] and in assay [19] was inactive.

Consider `C[C@H]1C[C@H]2[C@@H]3CCC4=CC(=O)C=C[C@]4(C)[C@@]3(F)[C@@H](O)C[C@]2(C)[C@@]1(O)C(=O)CO`, for which the result in assay [15], in assay [5], in assay [6], in assay [8], in assay [9] and in [10] was inactive. Also, the outcome in assay [11] and in assay [12] was inactive.

For the molecule `O=C(O)c1ccccc1C(=O)O`, the molecule was called inactive in [16], in assay [17], in assay [4], in assay [6], in [9] and in assay [10]. Also, the outcome in [19] was inactive.

Take `CC(O)(P(=O)(O)O)P(=O)(O)O`: the outcome in assay [16], in assay [3], in assay [5], in assay [8] and in assay [9] was inactive.

Regarding `CC1=C(CC=O)C(C)(C)CCC1`, the call in assay [13], in assay [3], in [4], in [7], in [20] and in assay [8] was inactive. In addition, the outcome in assay [18] was inactive. The AC50 in assay [19] was 64.2 µM (active).
